Screen size: about 69,000 compounds; about 950 (1.4%) showed an effect of 50% or more. The sample as a whole holds a higher share of strong results than the screen did.

The subject of this assay is Mycobacterium tuberculosis. The assay is described as follows: Cornell M. t heat shock assay. Further: in the data most compounds retested in dose-response had high values. The assay is classed as functional, organism-based. Set-up: dose or concentration left out as unconfirmed.
For `COc1cc(N2C[C@H](C(=O)NCC3CC3)[C@@H]3CCO[C@@H]3C2)ncn1.O=C(O)C(F)(F)F`, the “Percent Effect” value is -37.92%.

For the compound `CCN(C)S(=O)(=O)N1CCCC(c2nc(-c3ccccc3)c[nH]2)C1` (stereo not drawn), the “Percent Effect” value is listed as 14.48%.

For `CN1CCC(c2nc3ccc(-c4ccccc4)cn3n2)CC1.O=C(O)C(F)(F)F`, the “Percent Effect” value came to -24.93%.

Regarding `N#Cc1cccc(CN2CCn3cc(Cn4cccn4)nc3C2)c1.O=C(O)C(F)(F)F.O=C(O)C(F)(F)F`, the “Percent Effect” value came out at -31.57%.

On to `c1ccc2sc(N3CCN(c4ncnc5c4CCC5)CC3)nc2c1`, for which the “Percent Effect” value is on record as -9.42%.

Consider `CCCN(Cc1cnc2ccccc2n1)Cc1ccccc1OC`, for which the “Percent Effect” value is recorded as 19.04%.

Take `Cc1ccc(CN2CC(O)CN(C(=O)OCC(C)C)CC2=O)cc1` (stereo not drawn): the “Percent Effect” value is 52.29%.

On to `Cl.Cn1cc(C(=O)NCc2cncc3c2CCN(S(C)(=O)=O)C3)cn1`, for which the “Percent Effect” value is reported as 36.5%.

`CC(CCc1ccco1)NC(=O)Nc1cc(C(F)(F)F)c[nH]c1=O` (stereo not drawn): the “Percent Effect” value came to 102.3%.

With `O=C(Nc1ccccc1)N1C[C@H]2C[C@H](C(=O)N3CCCC3)[C@@H](C1)O2`, the “Percent Effect” value is -25.79%.

Consider `O=C(O)C(F)(F)F.O=C(O)C(F)(F)F.O=C(O)C(F)(F)F.c1cnc(NC[C@H]2OC[C@@H]3CCN(Cc4nccs4)C[C@@H]32)nc1`, for which the “Percent Effect” value is recorded as -22.37%.

On to `O=C(C1CCC1)N1CCC(=O)N(C2CC2)Cc2cc(F)ccc21`, for which the “Percent Effect” value is listed as 39.59%.

With `O=C(NCCc1ccccc1)NCC(O)c1cccs1` (stereo not drawn), the “Percent Effect” value is 20.6%.

On to `CCCc1cc(=O)[nH]c(-c2ccccc2CN(C)CCC(C)C)n1`, for which the “Percent Effect” value was -7.876%.

On to `Cl.O=C(C1CCC1)N1C[C@@H](c2ccsc2)[C@@H]2CN(C3CCCCC3)CC[C@@H]21`, for which the “Percent Effect” value is recorded as -50.24%.

Take `O=C(NC[C@]12COC[C@H]1CN(Cc1nccs1)C2)c1cscn1.O=C(O)C(F)(F)F`: the “Percent Effect” value is recorded as 1.78%.

Regarding `COc1ccc(CN2C[C@@H](N(C)Cc3ccco3)[C@H]3OCCC[C@H]32)cc1.O=C(O)C(F)(F)F.O=C(O)C(F)(F)F`, the “Percent Effect” value was 2.974%.

Consider `COC(=O)N1CCN(Cc2ccccc2Cl)CC1`, for which the “Percent Effect” value is reported as -12.81%.

`CC1CCN(c2ncc(-c3ccccc3F)c(-c3nccn3C)n2)CC1`: the “Percent Effect” value is 17.54%.

With `Cc1cnn(CC2CCCN2CCc2nc3ccccc3c(=O)[nH]2)c1` (stereo not drawn), the “Percent Effect” value stood at 98.35%.

Consider `O=C(O)C(F)(F)F.O=C(c1cccnc1)N1C[C@H]2CN(Cc3cccc(F)c3)C(=O)[C@H]2C1`, for which the “Percent Effect” value was -29.23%.

As for `O=C(NC1CCCC1)c1nc2c(o1)CN(C(=O)CCO)C2`, the “Percent Effect” value was found to be 6.229%.

Turning to `COc1cc(CN2CC(=O)N(c3ccc(C)cc3)CC2C)cc(OC)c1` (stereo not drawn), the “Percent Effect” value is reported as 23.62%.

On to `Cc1nn(C)c2c(=O)n(CC(=O)NCc3ccccc3Cl)ccc12`, for which the “Percent Effect” value was -7.047%.

Turning to `Cc1nc(CN2C(=O)C[C@@H]3[C@@H]2CCN3CC2CCOCC2)cs1.O=C(O)C(F)(F)F`, the “Percent Effect” value was -14.82%.

In the case of `O=C(O)C(F)(F)F.O=C(O)C(F)(F)F.c1csc(CN2CCC3(CC2)CCN(CC2CC2)CC3)n1`, the “Percent Effect” value is recorded as -18.7%.

Consider `Fc1cccc(CN2CCC(c3noc(-c4cnccn4)n3)CC2)c1F`, for which the “Percent Effect” value was determined as -19.36%.

Regarding `Cc1nc2cc(O)nn2c(C)c1CCC(=O)NCCCC(C)C`, the “Percent Effect” value worked out at -0.01064%.

Turning to `Cc1cnn(CC2CCCCN2Cc2nccn2CC(F)(F)F)c1` (stereo not drawn), the “Percent Effect” value was 52.97%.

As to `COc1cc(C(=O)N(C)C)ccc1NC(=O)c1ccsc1`, the “Percent Effect” value is -21.05%.

`Cc1cc(C2CCCN(CC(=O)N3CCCc4ccccc43)C2)n[nH]1` (stereo not drawn): the “Percent Effect” value was found to be -30.42%.

Turning to `CCN1C(=O)C2(CCN(CCN(C)C)CC2)c2ccccc21.O=C(O)C(F)(F)F.O=C(O)C(F)(F)F`, the “Percent Effect” value is recorded as -13.81%.

As to `Cn1cc(C(=O)N2CC[C@@H]3[C@@H]2CCN3Cc2cccc(F)c2)cn1.O=C(O)C(F)(F)F`, the “Percent Effect” value is listed as 6.285%.

For `Cc1ccc2c(n1)N(Cc1cccnc1)CCN(C(=O)C1CC1)C2.O=C(O)C(F)(F)F.O=C(O)C(F)(F)F`, the “Percent Effect” value is on record as -27.88%.

As to `CN1CCN(C(=O)c2ccc3c(c2)nc(N2CCOCC2)n3C)CC1=O`, the “Percent Effect” value turned out to be 2.08%.

As for `CCC(CN1CCOCC1)n1cncc1-c1ccc2c(c1)CCCN2C.Cl` (stereo not drawn), the “Percent Effect” value is on record as 16.42%.

For `Cc1nnc([C@@]23CCO[C@@H]2CCN(S(=O)(=O)c2ccccc2)C3)o1`, the “Percent Effect” value came to 53.88%.

For `COc1ccc(CN2CCn3cccc3C2C)cc1F` (stereo not drawn), the “Percent Effect” value is recorded as 13.47%.

For the compound `CC1CCC(N2Cc3nc(N)ncc3C2=O)CC1` (stereo not drawn), the “Percent Effect” value is reported as 7.341%.

Turning to `Nc1ccnc(-c2cc(NC3CCNCC3)nc3[nH]ccc23)c1`, the “Percent Effect” value stood at 14.8%.

As for `COCCN1C[C@H]2CC[C@@H]1CN(Cc1nc3ccccc3n1C)C2`, the “Percent Effect” value was found to be 78.75%.

With `Cn1cc(-c2ncc3c(c2C(=O)O)CCN(Cc2ccccn2)C3)cn1.O=C(O)C(F)(F)F.O=C(O)C(F)(F)F`, the “Percent Effect” value is given as 44.96%.

On to `CCOC(=O)[C@]12CCCN(Cc3cccs3)C[C@H]1CN(CC(C)C)C2.O=C(O)C(F)(F)F.O=C(O)C(F)(F)F`, for which the “Percent Effect” value amounted to 26.18%.

For the origin of these results see ChEMBL document CHEMBL3988442, “University of Dundee, Small-Polar-MMV Screening Library” (2021).
